In the library only some 1.9% were active in any assay of this set; here they are far more common.
PABP1 MLLE inh: inhibitors of microRNA-mediated deadenylation, human PABP1 MLLE binding | GST-MLLE / FITC-PAM2 fluorescence polarization | P11940 | inhibition, % at 20 µM | actives 0.36% (n = 360,000); in the data active means inhibition above about 35%, passing the limit was not always enough;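 further: plate controls were DMSO wells with GST-MLLE for no effect and wells lacking GST-MLLE protein for full effect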
eIF4E-4G inh: blocks eIF4E binding to eIF4G. P63073+Q04637. TR-FRET eIF4E-eIF4GI(517-606) binding, 2 h. inhibition, % at 21.7 µM. actives 0.37% (n = 220,000);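 active means inhibition above about 30%, limit read from the data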;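 further: 0% = full FRET control wells and 100% = background wells lacking eIF4GI fragment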
Target sequence (P63073 whole entry, looked up, the tested form may be a part): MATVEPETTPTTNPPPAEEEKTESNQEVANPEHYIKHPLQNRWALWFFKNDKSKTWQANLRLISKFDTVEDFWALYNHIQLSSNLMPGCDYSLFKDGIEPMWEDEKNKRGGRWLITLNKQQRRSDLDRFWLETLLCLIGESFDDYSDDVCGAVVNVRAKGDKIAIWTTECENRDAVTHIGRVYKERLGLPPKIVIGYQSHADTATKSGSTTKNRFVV
Target sequence (Q04637 whole entry, looked up, the tested form may be a part): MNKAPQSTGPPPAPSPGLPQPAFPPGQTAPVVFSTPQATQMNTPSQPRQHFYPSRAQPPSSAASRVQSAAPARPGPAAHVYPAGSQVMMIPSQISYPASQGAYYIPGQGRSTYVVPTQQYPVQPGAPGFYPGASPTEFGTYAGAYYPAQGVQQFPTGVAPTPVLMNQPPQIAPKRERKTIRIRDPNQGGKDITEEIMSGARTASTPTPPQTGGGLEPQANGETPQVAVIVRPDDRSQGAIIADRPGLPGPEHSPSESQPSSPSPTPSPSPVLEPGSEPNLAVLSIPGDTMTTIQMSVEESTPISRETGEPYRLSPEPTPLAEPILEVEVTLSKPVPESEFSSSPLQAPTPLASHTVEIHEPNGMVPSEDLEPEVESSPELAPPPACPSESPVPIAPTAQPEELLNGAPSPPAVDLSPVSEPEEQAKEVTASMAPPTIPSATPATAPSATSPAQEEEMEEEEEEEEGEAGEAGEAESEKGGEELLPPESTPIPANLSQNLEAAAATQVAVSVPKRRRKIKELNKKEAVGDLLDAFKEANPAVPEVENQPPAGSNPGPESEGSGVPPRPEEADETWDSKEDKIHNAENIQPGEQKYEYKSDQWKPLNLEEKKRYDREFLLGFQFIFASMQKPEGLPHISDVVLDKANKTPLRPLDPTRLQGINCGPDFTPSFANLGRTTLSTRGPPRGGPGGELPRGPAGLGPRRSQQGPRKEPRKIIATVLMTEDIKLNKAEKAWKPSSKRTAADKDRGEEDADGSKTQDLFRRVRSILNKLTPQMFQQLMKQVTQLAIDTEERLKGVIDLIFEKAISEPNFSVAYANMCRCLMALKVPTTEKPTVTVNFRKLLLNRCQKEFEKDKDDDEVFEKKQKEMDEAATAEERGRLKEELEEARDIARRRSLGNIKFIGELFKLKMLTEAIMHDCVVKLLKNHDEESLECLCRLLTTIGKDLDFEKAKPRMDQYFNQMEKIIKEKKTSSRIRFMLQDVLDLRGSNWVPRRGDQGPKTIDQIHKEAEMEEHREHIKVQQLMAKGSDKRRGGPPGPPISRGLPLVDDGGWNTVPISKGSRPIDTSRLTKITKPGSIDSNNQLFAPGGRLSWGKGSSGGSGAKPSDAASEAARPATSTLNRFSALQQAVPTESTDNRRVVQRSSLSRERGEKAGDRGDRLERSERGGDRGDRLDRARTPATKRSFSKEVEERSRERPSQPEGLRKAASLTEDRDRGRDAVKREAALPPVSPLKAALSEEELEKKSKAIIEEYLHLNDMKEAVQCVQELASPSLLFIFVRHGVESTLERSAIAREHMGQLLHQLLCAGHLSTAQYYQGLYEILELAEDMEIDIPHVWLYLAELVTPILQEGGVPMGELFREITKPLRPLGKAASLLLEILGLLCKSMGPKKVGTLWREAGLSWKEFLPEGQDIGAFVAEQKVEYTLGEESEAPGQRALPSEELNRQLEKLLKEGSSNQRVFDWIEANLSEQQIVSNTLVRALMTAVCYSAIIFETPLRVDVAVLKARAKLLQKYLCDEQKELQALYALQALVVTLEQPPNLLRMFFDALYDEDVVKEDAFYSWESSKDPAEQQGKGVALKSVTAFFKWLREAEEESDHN
PABP FP inh: blocks human PABP binding to poly(A) RNA; fluorescence polarization; calls only at 35 µM; actives 1% (n = 290,000); AID 2014;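 further: calls also rest on retests at 20 µM and on dose response follow-up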
14-3-3 Bad inh: disrupts binding of bovine 14-3-3 zeta to phospho-Bad peptide; actives 0.71% (n = 220,000); inhibition, % at 21.7 µM; TR-FRET 14-3-3zeta/Dy647-pBad peptide displacement, 1 h;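 active means inhibition above about 70%, limit read from the data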;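 further: 0% = full 14-3-3 plus peptide FRET controls and 100% = background without 14-3-3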
eIF4H inh: inhibitors of RNA binding by human eIF4H; eIF4H fluorescence polarization binding assay; inhibition, % at 35 µM; AID 2012; Q15056; actives 0.94% (n = 290,000);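 further: calls also rest on retests at 20 µM and on dose response follow-up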
The depositor's hits bear a star; [ ] = dose if it differs, or a comment. Unless noted, how the calls were made is not given here.

For COc1cccc(-c2nc(=S)c3c(n2CCCO)CCCC3)c1 the results were PABP1 MLLE inh 40.9*, eIF4E-4G inh 11.2, PABP FP inh inactive, 14-3-3 Bad inh -5.7 and eIF4H inh 11.5.
COc1ccc(CN2CCN(c3nc4ccccc4s3)CC2)cc1 was read as PABP1 MLLE inh -6.1, PABP FP inh inactive and eIF4H inh -7.4.
O=C(O)COc1ccc(/C=N/NC(=O)c2ccc(-c3csc(Nc4ccc(Cl)cc4)n3)cc2)cc1 was read as PABP1 MLLE inh 6.2, eIF4E-4G inh 71.9*, PABP FP inh inactive, 14-3-3 Bad inh 94.4* and eIF4H inh 97.9*.
Cc1ccc(-n2c(=O)c3cc4c(=O)n(-c5ccc(C)c(C)c5)c(=O)c4c(C(=O)c4ccc(C(=O)O)cc4)c3c2=O)cc1C was read as PABP1 MLLE inh -0.7, eIF4E-4G inh 63.8*, PABP FP inh inactive, 14-3-3 Bad inh 36.1 and eIF4H inh 78.4.
`CS(=O)(=O)Nc1ccccc1-c1ccc2nccn2c1` gave PABP1 MLLE inh -19.2.
Screening O=C(CSc1ccc(F)cc1)Nc1ccc(C2SCCS2)cc1 returned PABP1 MLLE inh 8.7, eIF4E-4G inh 1.1, PABP FP inh inactive, 14-3-3 Bad inh 14.7 and eIF4H inh -8.6.
`COC(=O)C(/C=N/OCc1ccc([N+](=O)[O-])cc1)NC(=O)c1ccccc1` (centres undefined) gave PABP1 MLLE inh 4.1, eIF4E-4G inh 14.3, PABP FP inh active, 14-3-3 Bad inh 4.4 and eIF4H inh inconclusive.
For CCCCC1=CC2=CC(=O)C(C)(OC(=O)CC)C(=O)C2=CN1CCc1ccc(Br)cc1 (centres undefined) the results were PABP1 MLLE inh -11.7, eIF4E-4G inh -2.5, PABP FP inh inactive, 14-3-3 Bad inh -3.5 and eIF4H inh 2.9.
COc1ccc(NC(=O)/C(=C/c2cccs2)NC(=O)c2ccco2)cc1 was read as PABP1 MLLE inh -13.0, eIF4E-4G inh 3.0, PABP FP inh inactive, 14-3-3 Bad inh -0.5 and eIF4H inh -5.0.
Screening O=C(NCc1ccc(F)cc1)c1c2c(nc3ccccc13)CCN(Cc1ccccc1)C2 returned PABP1 MLLE inh -1.8, eIF4E-4G inh 3.2, PABP FP inh active, 14-3-3 Bad inh 1.6 and eIF4H inh active.
COC(=O)c1cc(S(=O)(=O)NCc2ccc3c(c2)OCO3)cn1C was read as PABP1 MLLE inh 8.5.
For N=c1c(C(=O)NCc2ccc(F)cc2)cc2c(=O)n3ccccc3nc2n1CC1CCCO1 (centres undefined) the results were PABP1 MLLE inh -14.8, eIF4E-4G inh 0.9, PABP FP inh inactive, 14-3-3 Bad inh 9.3 and eIF4H inh -4.2.
Screening O=C1c2cccc3cccc(c23)C(=O)N1CCO returned PABP1 MLLE inh 3.3.
`Cc1cc(N2C(=O)C(O)=C(C(=O)c3cc4ccccc4o3)C2c2ccc(OC(C)C)cc2)no1` (centres undefined) gave PABP1 MLLE inh 7.6, PABP FP inh inactive and eIF4H inh 8.6.
`O=C(N/N=C/c1cccc(Br)c1)C1CC(=O)N(c2ccccc2)C1` (centres undefined) gave PABP1 MLLE inh 14.9, PABP FP inh inactive and eIF4H inh -4.5.
`CC(=O)c1ccc(NC(=O)/C(=C\c2cccs2)NC(=O)c2ccco2)cc1` gave PABP1 MLLE inh 7.0, eIF4E-4G inh -3.3, PABP FP inh inactive, 14-3-3 Bad inh 87.8* and eIF4H inh -2.2.
Screening Cc1c(N)cc(N)cc1C(=O)O returned PABP1 MLLE inh 0.3, eIF4E-4G inh -0.8, PABP FP inh active, 14-3-3 Bad inh 84.0* and eIF4H inh 82.7*.
`Cc1cc(C)n2nc(SCc3cc(=O)oc4cc(C)c(C)cc34)nc2n1` gave eIF4E-4G inh -5.3, PABP FP inh inactive, 14-3-3 Bad inh -3.0 and eIF4H inh 6.3.
Cc1cccc2cc(C3CC(c4ccco4)=NN3C(=O)CCC(=O)O)c(Cl)nc12 (centres undefined) was read as PABP1 MLLE inh -8.7, eIF4E-4G inh 0.9, PABP FP inh inactive, 14-3-3 Bad inh 3.4 and eIF4H inh 56.4*.
O=C(Nc1ccccc1)c1ccsc1 was read as PABP1 MLLE inh 22.7, eIF4E-4G inh 2.3, PABP FP inh inactive, 14-3-3 Bad inh -20.9 and eIF4H inh 0.4.
Screening Cc1cccc(C2Nc3cccc4cccc(c34)N2)c1 returned PABP1 MLLE inh -5.8, PABP FP inh inactive and eIF4H inh 52.8*.
`Cc1cccc(N=Cc2cc3c(cc2[N+](=O)[O-])OCO3)c1` gave PABP1 MLLE inh -9.2, eIF4E-4G inh 6.2, PABP FP inh active, 14-3-3 Bad inh 3.9 and eIF4H inh 61.6*.
COc1ccc(NC(=O)c2ccco2)cc1NC(=O)c1ccco1 was read as PABP1 MLLE inh 6.7, eIF4E-4G inh 4.4, PABP FP inh inactive, 14-3-3 Bad inh -5.8 and eIF4H inh 2.1.
`Cc1cc(/C=c2\sc3nc4ccccc4n3c2=O)c(C)n1-c1ccc(C(=O)O)cc1` gave PABP1 MLLE inh -43.6, eIF4E-4G inh 7.2, PABP FP inh active, 14-3-3 Bad inh 18.2 and eIF4H inh 64.2.
`CCCCOc1ccc(-c2nc(-c3cccnc3)no2)cc1` gave PABP1 MLLE inh 6.3, eIF4E-4G inh -16.1, PABP FP inh inactive, 14-3-3 Bad inh 160.4*[fluorescence artefact?] and eIF4H inh -3.8.
Screening C=CCN1C(C(=O)c2ccccc2)=C(OC(=O)COc2ccccc2)c2ccccc2S1(=O)=O returned PABP1 MLLE inh 19.1, eIF4E-4G inh 23.8, PABP FP inh inactive, 14-3-3 Bad inh 76.6* and eIF4H inh -7.7.
Screening COc1ccc(OCC(=O)Nc2nc3c(s2)CCCC3)cc1 returned PABP1 MLLE inh -33.6, PABP FP inh inactive and eIF4H inh -3.5.
`CCN1CCc2nc3sc(C(=O)N4CCc5ccccc5C4)c(N)c3cc2C1` gave PABP1 MLLE inh -27.2, PABP FP inh active and eIF4H inh 98.5*.
For O=C(NC1CCCCCC1)C(=S)NCCc1ccccc1 the results were PABP1 MLLE inh 44.0*, eIF4E-4G inh 3.9, PABP FP inh inactive, 14-3-3 Bad inh -1.2 and eIF4H inh -9.4.
CCN(CC)S(=O)(=O)c1cc(NC(=O)Cn2ncc(Cl)c(Cl)c2=O)ccc1C was read as PABP1 MLLE inh -23.2, eIF4E-4G inh 12.8, PABP FP inh active, 14-3-3 Bad inh 28.1 and eIF4H inh 77.3.
`CCc1c(C)nc2cc(-c3ccc(Cl)cc3)[nH]n2c1=O` gave PABP1 MLLE inh -3.0, PABP FP inh inactive and eIF4H inh -5.5.
COc1ccc(NC(=O)c2cc3c(s2)CCC3)cc1S(=O)(=O)N1CCOCC1 was read as PABP1 MLLE inh -2.5, eIF4E-4G inh -7.7, PABP FP inh inactive, 14-3-3 Bad inh -5.5 and eIF4H inh 100.2*.
For COc1ccc(NC(=O)CN2CCC(NC(=O)c3ccc(OC)cc3)CC2)cc1 the results were PABP1 MLLE inh 5.7, PABP FP inh inactive and eIF4H inh -5.7.

Screens (PubChem)
